Assay [1] in a line: NCI Yeast Anticancer Drug Screen. Data for the rad50 strain (AID 155).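 Further: 0% = growth of vehicle-only cultures of the same strain.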 The settings on record: S. cerevisiae rad50 strain growth inhibition, hits give high values. In outline: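 Cells are treated with compound, grown, and their growth is then scored against vehicle-only cultures of the same repair-deficient yeast strain.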
A short description of assay [2]: NCI Yeast Anticancer Drug Screen. Data for the mec2-1 strain (AID 157). To be noted: S. cerevisiae mec2-1 strain, hits give high values. In short, it runs like this:
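Compounds were applied to mec2-1 yeast cells. Their growth was then compared with that of vehicle-treated cultures to give growth inhibition.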

Assay [3] in a line: NCI Yeast Anticancer Drug Screen. Data for the sgs1 mgt1 strain (AID 161).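 Further: 0% = growth of cultures given vehicle only.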 To be noted: S. cerevisiae sgs1 mgt1 strain, hits give high values. In outline:
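Growth of a repair-deficient yeast mutant was monitored after compound treatment and expressed as inhibition relative to vehicle-treated cultures.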

Assay [4] is described as follows: NCI Yeast Anticancer Drug Screen. Data for the cln2 rad14 strain (AID 165).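 Further: 0% = growth equal to vehicle treated cultures.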 The settings on record: S. cerevisiae cln2 rad14 strain, hits give high values. In outline:
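Strain: cln2 rad14 yeast, altered in cell cycle control and DNA damage repair. Read-out: growth inhibition vs vehicle.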

A short description of assay [5]: NCI Yeast Anticancer Drug Screen. Data for the bub3 strain (AID 167). The settings on record: S. cerevisiae bub3 mutant strain, hits give high values. In outline: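 Part of a panel of yeast mutants defective in DNA damage repair or cell cycle regulation. Each strain is grown with compound, and inhibition is calculated relative to solvent-treated cultures.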
A short description of assay [6]: NCI Yeast Anticancer Drug Screen. Data for the mlh1 rad18 strain (AID 175). The settings on record: S. cerevisiae mlh1 rad18 strain growth inhibition, hits give high values. In outline: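 A repair-deficient yeast strain is exposed to test compound, and growth is scored relative to vehicle-treated controls.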
Setting [7] is: at 5.0 µM (retest, dose inferred, filed as 0.5).
The mark [8] stands for this setting: at 50.0 µM (retest, dose inferred, filed as 5.0).

The panel holds about 79,000 compounds, 15% with a hit somewhere; the sample as a whole holds those more often. A number with no mark means an inactive call. Active and inactive are the calls of the source. No stated cut-off is given here; in the data, active means growth inhibition above about 70%; inactive means the rest.

As to `C(#Cc1ccccc1)Sc1ccccc1`, the growth inhibition is 6% in assay [1] (setting [7]); 4% in assay [1] (setting [8]); 12.9% in assay [1] (at 50.0 µM); -9% in assay [2] (setting [7]); 14% in assay [2] (setting [8]); 31.1% in assay [2] (at 50.0 µM). Also, the growth inhibition in assay [3] (setting [7]) was 1%; in assay [3] (setting [8]), 18%; in assay [3] (at 50.0 µM), 65.7%; in assay [4] (setting [7]) it was 6%; in assay [4] (setting [8]) it was 6%; in assay [4] (at 50.0 µM) it was 23.1%. Also, the growth inhibition in assay [5] (setting [7]) is 29%; in assay [5] (setting [8]) it was 9%; in assay [5] (at 50.0 µM) it was -30.8%; in assay [6] (setting [7]) it was 4%; in assay [6] (setting [8]) it was 11%; in assay [6] (at 50.0 µM) it was 56.4%.

As for `CCOc1cc(C(c2ccc(N(C)C)cc2)c2ccc(N(C)C)cc2)ccc1O`, the growth inhibition in assay [1] (setting [7]) is -1%; in assay [1] (setting [8]) it was 26%; in assay [1] (at 50.0 µM), 36.2%; in assay [2] (setting [7]), -1%; in assay [2] (setting [8]), 52%; in assay [2] (at 50.0 µM) it was 44.8%. Besides, the growth inhibition is 0% in assay [3] (setting [7]); 54% in assay [3] (setting [8]); 74.2% (active) in assay [3] (at 50.0 µM); 2% in assay [4] (setting [7]); 52% in assay [4] (setting [8]); 84.1% (active) in assay [4] (at 50.0 µM). Moreover, the growth inhibition was 8% in assay [5] (setting [7]); 79% (active) in assay [5] (setting [8]); 79.4% (active) in assay [5] (at 50.0 µM); 0% in assay [6] (setting [7]); 42% in assay [6] (setting [8]); 59.5% in assay [6] (at 50.0 µM).

On to `C/C(=N\OS(=O)(=O)O)SC1OC(CO)C(O)C(O)C1O` (stereo not drawn), for which the growth inhibition in assay [1] (setting [7]) is 3%; in assay [1] (setting [8]) it was -17%; in assay [1] (at 50.0 µM) it was 3.1%; in assay [2] (setting [7]), -2%; in assay [2] (setting [8]), -13%; in assay [2] (at 50.0 µM), -4.8%. Further, the growth inhibition in assay [3] (setting [7]) was -1%; in assay [3] (setting [8]) it was 11%; in assay [3] (at 50.0 µM) it was -7.4%; in assay [4] (setting [7]) it was -16%; in assay [4] (setting [8]), 18%; in assay [4] (at 50.0 µM) it was -0.95%. The growth inhibition in assay [5] (setting [7]) was -2%; in assay [5] (setting [8]), -3%; in assay [5] (at 50.0 µM), -8.15%; in assay [6] (setting [7]), 6%; in assay [6] (setting [8]) it was -3%; in assay [6] (at 50.0 µM) it was -11%.

With `COC(=O)[C@@H](O)[C@]1(C(=O)OC)C2O[C@@H](OC)[C@@H]1CCCCCC[C@H]2O`, the growth inhibition in assay [1] (setting [7]) is 21%; in assay [1] (setting [8]) it was 11%; in assay [1] (at 50.0 µM), -2.05%; in assay [2] (setting [7]), 10%; in assay [2] (setting [8]), 11%; in assay [2] (at 50.0 µM), 0.45%. Besides, the growth inhibition is 10% in assay [3] (setting [7]); 17% in assay [3] (setting [8]); -6.85% in assay [3] (at 50.0 µM); 17% in assay [4] (setting [7]); 29% in assay [4] (setting [8]); 2.1% in assay [4] (at 50.0 µM). The growth inhibition in assay [5] (setting [7]) is 18%; in assay [5] (setting [8]), 13%; in assay [5] (at 50.0 µM), 8.85%; in assay [6] (setting [7]), 19%; in assay [6] (setting [8]) it was 12%; in assay [6] (at 50.0 µM), -1.95%.

As for `Cc1ccc([N+](=O)[O-])cc1Cl`, the growth inhibition was -3% in assay [1] (setting [7]); -4% in assay [1] (setting [8]); -4.35% in assay [1] (at 50.0 µM); 2% in assay [2] (setting [7]); -2% in assay [2] (setting [8]); -8.45% in assay [2] (at 50.0 µM). Further, the growth inhibition is 1% in assay [3] (setting [7]); -1% in assay [3] (setting [8]); -2.6% in assay [3] (at 50.0 µM); -2% in assay [4] (setting [7]); -1% in assay [4] (setting [8]); 93.2% (active) in assay [4] (at 50.0 µM). Besides, the growth inhibition in assay [5] (setting [7]) was -3%; in assay [5] (setting [8]), -4%; in assay [5] (at 50.0 µM), -3.85%; in assay [6] (setting [7]), -1%; in assay [6] (setting [8]), -6%; in assay [6] (at 50.0 µM), -2.45%.

For the compound `Oc1ccc(-c2ccccc2)cc1Cl`, the growth inhibition is -1% in assay [1] (setting [7]); 98% (active) in assay [1] (setting [8]); 99.2% (active) in assay [1] (at 50.0 µM); -12% in assay [2] (setting [7]); 99% (active) in assay [2] (setting [8]); 99.7% (active) in assay [2] (at 50.0 µM). Further, the growth inhibition in assay [3] (setting [7]) is -3%; in assay [3] (setting [8]) it was 99% (active); in assay [3] (at 50.0 µM), 99.7% (active); in assay [4] (setting [7]) it was -11%; in assay [4] (setting [8]), 98% (active); in assay [4] (at 50.0 µM) it was 97.5% (active). Further, the growth inhibition in assay [5] (setting [7]) was -23%; in assay [5] (setting [8]), 98% (active); in assay [5] (at 50.0 µM), 99.4% (active); in assay [6] (setting [7]) it was -5%; in assay [6] (setting [8]) it was 99% (active); in assay [6] (at 50.0 µM) it was 99% (active).

The record behind these values is PubChem BioAssay (NCI).
